# Compound activity from PubChem BioAssay.
# Insulin prom up: MIN6 insulin promoter up-regulation. z-score at 5 µM. 190,000 tested, 0.3% active. MIN6 insulin promoter-GFP reporter, high-content imaging; active compounds read high;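 active = z-score above 3 at 5 µM with at least 500 cells counted in the well; inconclusive = wells under 500 cells, flagged as cytotoxic or low count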
# WT yeast gro inh: growth inhibition of WT yeast, mitochondrial fusion screen | inhibition, % at 10 µM | AID 1362 | 190,000 tested, 2.1% active | mitochondrial fusion phenotypic screen, WT strain; in the data active = inhibition above about 58%; tested in S. cerevisiae
# Insulin prom inh: TRM-6 insulin promoter activity inhibition. inhibition, % at 2 µM. TRM-6 cells (human fetal islet line), insulin promoter-eGFP reporter, imaging; reporter expression induced with tamoxifen. 130,000 tested, 0.9% active;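 active = inhibition above the mean plus 3 SD, with well images judged a real hit on visual review, cut at about 60% in these data, passing the limit was not always enough; inconclusive = inhibition over the cutoff but images rejected on review; inactive = inhibition not above the cutoff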
# Lmaj promast: reduces viability of Leishmania major promastigotes; resazurin fluorescence viability; inhibition, % at 10 µM; 200,000 tested, 9% active; AID 1063; in the data active = inhibition above about 50%;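 note: promastigotes grown with compound for 44 hours at 28 °C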
# Autophagy mod: modulators of autophagy | MEF GFP-LC3 puncta imaging; test concentration mostly 10 µM | calls only at 10 µM (by protocol) | 190,000 tested, 0.98% active;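 active = percentage of spot-positive cells more than 3 SD above its plate mean, without a fluorescence outlier flag or 80% toxicity; inconclusive = no clear call, values can overlap the other calls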
# A number is an active result; 0 = inactive; ? = inconclusive; - = not tested or not shown; + = active, no number. Shown are actives, neighbours in structure and some others; about 11% of the full set was active somewhere.
SMILES,Insulin prom up,WT yeast gro inh,Insulin prom inh,Lmaj promast,Autophagy mod
O=C(CSc1nnc(-c2cccnc2)n1Cc1ccccc1)NCc1ccccc1,-,0,0,0,0
COc1cc(Cl)c(C)cc1NC(=S)NN,0,0,0,0,0
COc1ccc(/C=N/NC(=O)c2nc(-c3ccccc3)cc(-c3ccccc3)n2)cc1,0,0,-,0,0
COc1ccc(CCNC(=O)CSc2ccccn2)cc1,0,0,0,0,0
CC(=O)c1cccc(CN2CCN(CCc3ccccc3)C(CCO)C2)c1 (configuration not stated),0,0,-,68,0
COc1ccc(OC)c(NC(=O)C(=S)NC2CCCCC2)c1,0,74,0,0,0
S=c1[nH]nc(-c2cccc(Cl)c2)n1Cc1ccccc1,0,0,0,0,0
O=C1/C(=C/c2ccco2)CCc2ccccc21,0,0,0,0,0
CC(/C=N/NC(=O)c1cc(-c2ccccc2)nc2ccccc12)=C\c1ccco1,0,0,0,98,0
Nc1c(C(=O)Nc2ccc(S(=O)(=O)N3CCCC3)cc2)sc2nc3cc4c(cc3cc12)CCC4,0,0,0,0,+
CCOc1ccc(NC(=O)CC(c2ccccc2)c2ccc(F)cc2)cc1 (configuration not stated),0,0,0,0,0
COc1ccc(Oc2ccc(/C=C/C(=O)c3cccc(OC)c3)cc2[N+](=O)[O-])cc1,0,0,0,100,0
Cc1c(CN(C)C)c2c(n1Cc1ccccc1)C(=O)c1ccccc1-2,0,0,0,75,0
Cc1ccc(CN2CCN(Cc3cccc(-n4cccn4)c3)CC2CCO)cc1 (configuration not stated),0,0,-,80,0
Cc1nc(Sc2nnnn2C)c2c3c(sc2n1)CCC3,0,0,-,0,+
COc1ccc([N+](=O)[O-])cc1NCc1cccc([N+](=O)[O-])c1,0,0,0,0,0
C=CCCc1ccc(C#N)c(SCc2c(C(=O)OCC)c3cc(OC(C)=O)c(Br)cc3n2C)n1,0,0,-,64,0
CC(=O)Nc1ccc(Sc2ncnc3scc(-c4ccccc4)c23)cc1,0,79,-,0,0
CC1C/C(=N\NC(=S)NCc2ccccc2)CC(C)(C)C1 (configuration not stated),0,64,0,99,0
CCCCC(=O)Nc1nc(C)c(-c2csc(Nc3ccccc3OC)n2)s1,0,0,0,94.5,0
Cc1c(Cl)cccc1NC(=S)N(CCCN1CCOCC1)Cc1cccs1,0,0,0,0,0
CCn1c(SCC(=O)c2cc(C)n(-c3ccc(C(=O)OC)cc3)c2C)nnc1-c1cccnc1,0,0,0,70.9,0
COc1ccc(OC)c(NC(=S)N(CCc2c(C)[nH]c3ccccc23)Cc2cccs2)c1,0,0,0,0,0
COc1ccc(-c2n[nH]c3c2C(c2ccc(OC)c(OC)c2)N(c2ccccc2)C3=O)cc1 (configuration not stated),-,0,69.4,96.5,0
COc1ccccc1Nc1nc(-c2sc(NC(=O)c3ccco3)nc2C)cs1,0,0,0,99.7,0
SMILES,Insulin prom up,WT yeast gro inh,Insulin prom inh,Lmaj promast,Autophagy mod
O=c1c(Cl)c(Cl)cnn1Cc1nnc(-c2ccccc2Br)o1,?,0,-,99.5,0
CC(=O)/C(=N\Nc1ccccc1)Sc1cccc2cccnc12,0,0,0,0,0
COc1ccc(OC)c(C(=O)CSc2nc3ccccc3n2CC(=O)NC(C)(C)C)c1,0,0,0,61.4,0
Cn1nc(C(F)(F)F)c(-c2ccc(F)cc2)c1NC(=O)c1cccnc1,0,-,-,-,-
O=C(NNC1CC(=O)N(c2cccc(Cl)c2)C1=O)c1cccs1 (configuration not stated),0,0,0,63.3,0
CN(C)CCN(Cc1ccco1)C(=O)c1cc2c(Cl)nc3ccccc3c2s1,0,0,0,91,0
CCC(C)(C(=O)NC1CCCC1)N(C(=O)CNC(C)=O)c1ccccc1 (configuration not stated),3.46,0,-,0,0
CCOC(=O)c1c(C)n(C)c2ccc(O)c(CN3CCCCC3)c12,0,0,0,0,0
CN1C(C(=O)NCc2cccc(C(F)(F)F)c2)CC2Cn3c(nc4cc5ccccc5cc43)C21 (configuration not stated),0,-,-,-,-
c1ccc(CNc2ncnc3ccccc23)cc1,0,0,0,0,0
COc1cc(/C=N/NC(=O)CC2(C)OCCCO2)ccc1OCc1ccccc1,0,0,0,0,0
O=C(O)C1=C[C@H](c2csc3ccccc23)C[C@H](OCc2ccc(CO)cc2)O1,0,0,-,0,0
CCOC(=O)C1(CCOc2ccccc2)CCN(Cc2nccn2CC)CC1,0,0,-,0,0
Cn1c(=O)oc2cc(S(=O)(=O)N3CCc4ccccc43)ccc21,0,-,-,-,-
O=C(NCC1CCN(S(=O)(=O)c2ccccc2)CC1)Nc1ccccc1,0,-,-,-,-
COc1ccc(OC)c(N/C(=N/C(=S)Nc2ccccc2)Nc2nc(C)cc(C)n2)c1,0,-,-,-,-
O=C(CSc1nc2ccccc2s1)N/N=C/c1cc([N+](=O)[O-])ccc1O,0,-,-,-,-
CN(C)/C=C/C(=O)c1cccc([N+](=O)[O-])c1,0,0,0,0,+
CN(Cc1nc(Cc2cccc(C(F)(F)F)c2)no1)C1CC(C)(C)NC(C)(C)C1,0,0,0,0,0
COc1ccccc1-n1cccc1C=O,0,0,0,0,0
COc1ccc(CC(=O)OC(C)CN2CCOCC2)cc1 (configuration not stated),0,0,0,0,0
Cc1cccc(-c2n[nH]c(=S)n2Cc2ccccc2)c1,-,72,0,0,0
OCCN(CCO)c1ncnc2c1oc1ccc(Br)cc12,0,0,0,0,0
CN(C)CCCN(Cc1cc2cc3c(cc2[nH]c1=O)OCO3)C(=S)Nc1cccc(Cl)c1,0,0,-,92.8,0
COc1ccccc1CN(Cc1ccco1)S(=O)(=O)c1ccc(-n2cnnn2)c(OC)c1,0,0,0,73,0
SMILES,Insulin prom up,WT yeast gro inh,Insulin prom inh,Lmaj promast,Autophagy mod
O=C(CN(Cc1cccs1)C(=O)CNS(=O)(=O)c1ccc(Cl)cc1)NCC1CCCO1 (configuration not stated),0,0,-,0,0
Cc1ccc(OCCCCN(C)Cc2ccccc2)c(Br)c1,0,0,0,90,0
COc1cc(OC)c(OC)cc1/C=N/Nc1nc2ccccc2[nH]1,0,-,-,-,-
O=C(CCn1nnc2ccccc21)N1CCN(c2ccccc2)CC1,0,0,-,0,0
COc1cccc(/C=N/NC(=O)c2cccc([N+](=O)[O-])c2)c1OS(=O)(=O)c1ccccc1,0,0,-,100,0
CCN(CC)S(=O)(=O)c1ccc(-c2nnc(SCC(=O)N3c4ccccc4CC3C)n2CC)cc1 (configuration not stated),0,0,0,91,0
